The values below come from PubChem BioAssay AID2451 (National Center for Advancing Translational Sciences (NCATS), 2010).

Structures are written as SMILES. The whole screen tested about 290,000 compounds, of which about 2,100 (0.72%) were called active. Roughly 4% stayed inconclusive and do not appear here. This is one part of a sample in which actives are shown more often than they occur. Values without a mark were called inactive. The call rests on the fitted dose curve; in most records, active means well fitted inhibition curve with a large enough effect; inconclusive means small, poorly fitted or top-dose-only effect, or effect the other way; inactive means flat fitted curve, though single readings scatter.
On the % scale 0 is the no-effect control and ±100 the full control effect; potency means the concentration at half of the fitted maximal effect.

The target of the assay is Fructose-bisphosphate aldolase (Giardia intestinalis (strain ATCC 50803 / WB clone C6)) (UniProt A8B2U2). Briefly: qHTS Assay for Inhibitors of Fructose-1,6-bisphosphate Aldolase from Giardia Lamblia. Further: nearly all actives have a fitted effect of over 55% in size. The settings on record: purified Giardia FBPA; series mostly up to 59.6 µM; activity, negative = inhibition: at the top concentration. From the text: Assay Provider: Osnat Herzberg, University of Maryland
Chain of Fructose-bisphosphate aldolase (Giardia intestinalis (strain ATCC 50803 / WB clone C6)) (A8B2U2 whole entry, looked up): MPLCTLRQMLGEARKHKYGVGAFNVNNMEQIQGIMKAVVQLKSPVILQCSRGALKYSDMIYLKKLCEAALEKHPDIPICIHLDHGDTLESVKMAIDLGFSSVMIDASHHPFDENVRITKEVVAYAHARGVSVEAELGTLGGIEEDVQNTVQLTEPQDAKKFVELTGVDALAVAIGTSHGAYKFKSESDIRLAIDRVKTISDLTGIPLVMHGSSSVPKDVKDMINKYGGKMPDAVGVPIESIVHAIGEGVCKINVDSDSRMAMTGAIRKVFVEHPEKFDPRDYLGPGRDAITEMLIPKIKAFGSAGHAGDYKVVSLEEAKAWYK
The objective of this project is to obtain compounds that inhibit Giardia lamblia growth. G. lamblia is a human pathogen which afflicts impoverished nations; it is the most common cause of outbreaks of diarrhea in the United States. During the course of our study of potential drug targets in Giardia, we have identified the Class II (Zn2+ functions in electrophilic catalysis) fructose-1,6-bisphosphate aldolase (FBPA) as an excellent candidate for drug targeting. FBPA is a key glycolytic pathway enzyme, essential for G. lamblia survival. The human FBPA belongs to the Class I aldolases, which have a different substrate binding site structure and a radically different catalytic mechanism (employing a lysine-Schiff base intermediate). Therefore, affinity-based or mechanism-based inhibitors of the Giardia FBPA are expected not to interfere with the catalytic function of the human FBPA.
A glyceraldehyde-3-phosphate dehydrogenase/triose phosphate isomerase/NAD/arsenate coupled assay was adapted to the 1536-well HTP format for use in the primary screen. This was done by coupling it to a diaphorase/resazurin/resorufin reaction that can be monitored by fluorescence (excitation, 544 nm; emission, 590 nm). Compounds identified in this screen will be further evaluated by coupling the glycerol-3-phosphate/triose phosphate isomerase/NADH assay to a phenazine methosulfate/tetranitroblue tetrazolium color reaction. False positives due to the dehydrogenases and diaphorase inhibition will be eliminated, and selectivity assay will triage inhibitors of mammalian triose phosphate isomerase and the Class I FBPA. G. lamblia FBPA inhibitors identified by the in vitro analyses will be examined for growth inhibition of Giardia trophozoites, and for cytotoxicity in human cells.
Step,Parameter,Value,Description
1,Enzyme reagent,2 uL,40 nM FBPA
2,Compound,23 nL,3.68 nM-57.5 uM final concentration
3,Time,10 min,RT Incubation
4,Substrate/detection Reagent,2 uL,Substrate + enzyme coupling system + AmpLite Red kit
5,Time,20 min,RT Incubation
6,Detector,525 nm/598 nm (Fluorescence),ViewLux Fluorescence Read (Read 1)
1,Medium-binding black solid-bottom Kalypsys plates. FRD or Kalypsys dispenser, 2 uL of FBPA enzyme. Bottle kept at 4C.
2,Compound Library (10 mM ,1:5 dilution). Pin-transferred for a [final] range of 3.68 nM-57.5 uM.
4,FRD or Kalypsys dispenser, 2 uL of reaction mixture. Bottle kept at 4C and covered in foil to protect from light.
6,ViewLux Protocol 1194; Excitation filter wheel A (525/20 Pol; BODIPY TMR FP), Emission filter wheel B (598/25 S; BODIPY TMR FP S).
Keywords: Fructose-bisphosphate aldolase, FBPA , Giardia lamblia , Giardia, HTS, Inhibitors
Turning to `CC(C)c1ccc(N(C(=O)c2ccco2)C(C(=O)NC2CCCC2)c2cccnc2)cc1` (stereo not given), the “activity, negative = inhibition” value was 7.96%.

Take `Cc1cc(C)nc(N/N=C/c2ccc([N+](=O)[O-])o2)n1`: the Potency was 28.2 µM (active).

As for `C=CCNC(=S)NNC(=O)c1cc(Cl)ccc1OC`, the “activity, negative = inhibition” value is 0.21%.

In the case of `C=C(Br)Cn1c(CCCC)nc2ccccc21`, the “activity, negative = inhibition” value is 8.1%.

In the case of `Cc1ccc(/C=N/NC(=O)c2cc3ccccc3cc2O)o1`, the “activity, negative = inhibition” value was -19.7%.

With `COc1ccc(Cl)cc1C(=O)NNC(=O)c1nc2nc(C)cc(C)n2n1`, the Potency was 17.7 µM (active).

As to `Cn1nnc(NC(=S)NC(=O)c2ccccc2)n1`, the Potency was 3.15 µM (active).

Consider `C=CCn1c(SCc2ccccc2)nc2c1c(=O)[nH]c(=O)n2C`, for which the “activity, negative = inhibition” value is 6.61%.

As to `CC(C)(C)c1ccc(Cn2nnc3c(=O)[nH]c(C4CCCN(C(=O)c5ccco5)C4)nc32)cc1` (stereo not given), the “activity, negative = inhibition” value was -0.49%.

Consider `Cc1ccc(S(=O)(=O)NNC(=S)NC(C)(C)C)cc1`, for which the Potency was 11.2 µM (active).

For `CCc1ccc(S(=O)(=O)N/N=C\c2ccc([N+](=O)[O-])o2)cc1`, the “activity, negative = inhibition” value is -19.2%.

Consider `CC(=O)c1ccc(OCCN2CCOCC2)cc1`, for which the “activity, negative = inhibition” value is -22.4%.

As for `COc1ccccc1C(=O)CSc1cccc[n+]1[O-]`, the “activity, negative = inhibition” value was 2%.

On to `CCOc1ccccc1NC(=S)NC(=O)CCc1ccccc1`, for which the “activity, negative = inhibition” value is -4.01%.

As for `CC(C)(C)c1ccc(C(=O)N2CCN(CCNC(=O)C(=O)Nc3ccc(F)cc3)CC2)cc1`, the “activity, negative = inhibition” value was -8.9%.

Take `O=S(=O)(c1ccc(Br)c2ccccc12)N1CCOCC1`: the “activity, negative = inhibition” value was 1.75%.

Regarding `O=C(N/C(=C/c1ccc(Cl)cc1)C(=O)N1CCCCC1)c1ccco1`, the “activity, negative = inhibition” value is 8.42%.

Regarding `CCCCC(CC)CNCc1cccn1CCN1CCOCC1` (stereo not given), the “activity, negative = inhibition” value was -22.5%.

In the case of `O=c1[nH]c(=O)c2nc3ccccc3nc2[nH]1`, the “activity, negative = inhibition” value was 3.35%.

On to `Cc1c(Cl)cccc1NC(=S)NCC(O)c1ccccc1` (stereo not given), for which the “activity, negative = inhibition” value is 0.0635%.

For the molecule `Cc1cc(C)n2nc(C(=O)NC(C)(C)C)nc2n1`, the “activity, negative = inhibition” value was 4.08%.

On to `Cc1ccc(Cl)c(OCC(=O)N2CCc3ccccc3C2)c1`, for which the “activity, negative = inhibition” value was 5.62%.

For the molecule `Cc1cccc([C@@H]2[C@@H]3C(=O)N(Cc4ccccc4)C(=O)[C@@H]3[C@]3(C)C(=O)N(c4ccc(Br)cc4)C(=O)N23)c1`, the “activity, negative = inhibition” value was 16.2%.

As to `Cc1nn(-c2ccccc2)c(Cl)c1/C=C/C(=O)c1ccc(O)cc1`, the “activity, negative = inhibition” value is 1.27%.

In the case of `C=C(C)CNC(=S)N/N=C/c1ccccc1OCC(=O)O`, the Potency was 17.7 µM (active).

With `COc1cccc(C(=O)Nc2nnc(S(=O)(=O)N3CCCCC3)s2)c1`, the Potency is 17.8 µM (active).

Take `Cc1ccnc(NS(=O)(=O)c2ccc(NC(=O)c3ccc(S(=O)(=O)N4CCOCC4)cc3)cc2)n1`: the “activity, negative = inhibition” value is -8.56%.

As for `Cc1cc(C)c(NC(=O)CN2CCCCCC2)c(C)c1`, the “activity, negative = inhibition” value was -2.14%.

For `O=[N+]([O-])c1ccc(N(CCO)Cc2ccccc2)c([N+](=O)[O-])c1`, the “activity, negative = inhibition” value is 7.03%.

Regarding `COc1ccc(-c2csc(Nc3ccc(O)cc3)n2)cc1`, the “activity, negative = inhibition” value is -23%.

As for `CS(=O)(=O)N1CCc2cc(C(=O)Nc3ccccc3Br)ccc21`, the “activity, negative = inhibition” value was 10.4%.

With `O=C(O)Cn1c(Cc2ccccc2)nc2ccccc21`, the Potency was 28.2 µM (active).

For the molecule `Cc1ccc(NC(=S)NCCc2ccc(Cl)cc2)c(C)c1`, the “activity, negative = inhibition” value is 0.528%.

In the case of `O=C(CSc1nc2ccc([N+](=O)[O-])cc2[nH]1)c1ccc(Cl)cc1`, the “activity, negative = inhibition” value is -0.835%.

On to `COc1ccccc1N(CC(=O)N/N=C(\C)c1ccccc1O)S(=O)(=O)c1ccc(C)cc1`, for which the “activity, negative = inhibition” value was 2.65%.

For `Clc1cccc(CN2COc3c(cc(Cl)c4cccnc34)C2)c1`, the Potency is 17.7 µM (active).

As for `Cc1ccc(CC2CC(=O)N(c3cc(C)ccc3C)C2=O)cc1` (stereo not given), the “activity, negative = inhibition” value was -1.82%.

As to `COc1ccc(OCc2cc(C(=O)NCC3(C)COC3)no2)c(Cl)c1`, the “activity, negative = inhibition” value is 3.12%.

For `COc1ccc(/C=C/C(=O)NC(=S)NN2CCCCC2c2cccnc2)cc1` (stereo not given), the “activity, negative = inhibition” value was -11.6%.

As to `COC(=O)c1c(NC(=O)COc2ccc(Cl)cc2Cl)sc2c1CC(C)(C)NC2(C)C`, the “activity, negative = inhibition” value was -0.396%.

Turning to `COc1ccc2c3c(c(=O)oc2c1)C1O[C@](CCCCN2C(=O)c4ccccc4C2=O)(Cc2c1ccc1ccccc21)O3`, the activity, negative = inhibition was -2.65% [at 12.9 µM].

In the case of `CN(Cc1ccccc1)C(=O)CSc1nc2ccccc2[nH]1`, the “activity, negative = inhibition” value is -15.7%.

As to `COc1ccc(C(=O)NC(C)CCc2ccccc2)c(OC)c1` (stereo not given), the “activity, negative = inhibition” value is -2.8%.

On to `CCc1ccc(NC(=O)N2CCc3ccccc3C2)cc1`, for which the “activity, negative = inhibition” value was 5.4%.

As to `COc1cccc(N(CC(=O)NCc2ccccc2)C(=O)CCC(=O)Nc2nccs2)c1`, the “activity, negative = inhibition” value was -1.2%.

Regarding `CCOCCOC(=O)C(C)Oc1ccc(Oc2ncc(C(F)(F)F)cc2Cl)cc1` (stereo not given), the “activity, negative = inhibition” value is -9.6%.

For the molecule `O=C(Nc1ccc([N+](=O)[O-])cc1)OCCc1ccccn1`, the “activity, negative = inhibition” value was 6.01%.

Regarding `CCN(CC)S(=O)(=O)c1ccc(-c2cn3ccc(C)cc3n2)cc1`, the “activity, negative = inhibition” value was 4.66%.

Regarding `CCOc1ccccc1/C=N/NC(=O)CNC(=O)COc1ccccc1`, the Potency is 17.7 µM (active).

Consider `Cc1cccc([C@@H]2[C@@H]3C(=O)N(C)C(=O)[C@@H]3[C@@H]3C(=O)Nc4ccccc4C(=O)N23)c1`, for which the “activity, negative = inhibition” value is -14.7%.

On to `C#CCN1C(=O)C(O)(CC(=O)c2cc(OC)ccc2OC)c2ccccc21` (stereo not given), for which the “activity, negative = inhibition” value was 0.87%.

Take `O=C(C[n+]1cc(Br)cc2ccccc21)c1ccc(F)cc1`: the “activity, negative = inhibition” value was 2.91%.

`COc1ccccc1C(C)NC(=O)Cc1ccsc1` (stereo not given): the “activity, negative = inhibition” value was -2.45%.

`CN1CCN(CCCCOc2ccccc2-c2ccccc2)CC1`: the Potency was 19.9 µM (active).

Take `CCN1CCc2c(C#N)c(NCc3ccccc3)nc(NCCO)c2C1`: the Potency is 5.61 µM (active).
